This note sets out measurements from PubChem BioAssay (EPA / NIEHS).

The nature of test [1]: ATG_Sox_CIS: Attagene CIS-FACTORIAL HepG2 Assay for human SRY-box transcription factor (SOX) (AID 2282960). Conditions: HepG2 Attagene cis-factorial SOX reporter, mRNA; actives raise or lower the signal. The method, boiled down:
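HepG2, cis reporter units, 24 h exposure. Reporter mRNA: RT-PCR → FAM labelling → HpaI → CE fluorescence. Bidirectional fit vs DMSO.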

Test [2] has as its target Transcription factor Sp1 (Homo sapiens) (UniProt P08047). In words: ATG_Sp1_CIS: Attagene CIS-FACTORIAL HepG2 Assay for human Specificity Protein 1 (Sp1) (AID 2282961). Conditions: HepG2 Sp1 cis-reporter transcription, actives raise or lower the signal. In short, it runs like this: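 Liver-derived HepG2 cells, cis-element reporter library, 24 h treatment; RNA isolated, cDNA amplified with reporter-specific primers, FAM-labeled fragments sized on capillary analyzer. DMSO baseline, bidirectional curve fit.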

Test [3] is described as follows: ATG_SREBP_CIS: Attagene CIS-FACTORIAL HepG2 Assay for human Sterol Regulatory Element Binding (SREBP) (AID 2282962). The settings on record: HepG2 Attagene cis-factorial SREBP reporter, mRNA; actives raise or lower the signal. The method, boiled down:
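Readout: fluorescent reporter-transcript peaks resolved by capillary electrophoresis after RT-PCR. Cells were human HepG2 carrying transfected cis-promoter reporter constructs, dosed for 24 h. Gain or loss of signal was fitted against DMSO controls.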

The target in test [4] is Signal transducer and activator of transcription 3 (Homo sapiens) (UniProt P40763). The experiment in a line: ATG_STAT3_CIS: Attagene CIS-FACTORIAL HepG2 Assay for human Signal Transducer and Activator of Transcription 3 (STAT3) (AID 2282963). The settings on record: HepG2, Attagene cis-factorial STAT3 reporter transcription; actives raise or lower the signal. The method, boiled down:
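Readout: fluorescent reporter mRNA fragments resolved by capillary electrophoresis. Setup: HepG2 transfected with MRTUs reporting endogenous transcription-factor activity, dosed 24 h. Gain or loss of signal fitted bidirectionally against DMSO control.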

Test [5] can be described thus: ATG_TA_CIS: Attagene CIS-FACTORIAL HepG2 Assay for human TA Basal Promoter (AID 2282964). Conditions: HepG2 Attagene CIS-factorial TA basal promoter reporter; actives raise or lower the signal. In short, it runs like this: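 Steps: transfect HepG2 with MRTUs; dose 24 h; isolate RNA, DNase-treat, reverse-transcribe; PCR and FAM-label reporter cDNA; digest with HpaI 2h at 37 C; run capillary electrophoresis. Activity fitted both directions against DMSO.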

Test [6] in a line: ATG_TCF_b_cat_CIS: Attagene CIS-FACTORIAL HepG2 Assay for human T-Cell-Factor with beta-catenin (TCF/b-cat) (AID 2282965). The settings on record: HepG2 TCF/beta-catenin cis-reporter transcription, actives raise or lower the signal. In short, it runs like this: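 Cells of the HepG2 line carry transiently transfected reporter units whose promoters respond to endogenous factors. Twenty-four hours post-dosing, reporter mRNA induction is measured by fluorescent RT-PCR and capillary electrophoresis, with DMSO as baseline.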

Test [7] is described as follows: ATG_TAL_CIS: Attagene CIS-FACTORIAL HepG2 Assay for human TAL Basal Promoter (AID 2282966).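 Note: background control endpoint measuring basal TAL promoter reporter mRNA not a specific factor.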 The settings on record: HepG2 Attagene cis-factorial TAL promoter reporter; actives raise or lower the signal. In short, it runs like this: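 Transiently transfected HepG2 (cis-regulated reporter units), 24 h treatment, mRNA read by fluorescent CE after RT-PCR; bidirectional fit, DMSO baseline.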

Test [8] is described as follows: ATG_TGFb_CIS: Attagene CIS-FACTORIAL HepG2 Assay for human Transforming Growth Factor (TGF) (AID 2282967). Conditions: HepG2 Attagene CIS TGFb reporter, mRNA transcription; actives raise or lower the signal. In short, it runs like this: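 Cells were dosed for 24 hours, after which total RNA was reverse-transcribed and reporter sequences amplified, labeled and sized by capillary electrophoresis. Activity was fitted in both directions against DMSO.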

Test [9] is described as follows: ATG_VDRE_CIS: Attagene CIS-FACTORIAL HepG2 Assay for human Vitamin D Receptor Element (VDRE) (AID 2282968). The settings on record: HepG2 VDRE cis-reporter transcription, actives raise or lower the signal. The method, boiled down: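 Transient MRTU transfection of HepG2, 24 h compound exposure. Readout: reporter transcripts via RT-PCR and capillary electrophoresis, fluorescence. Bidirectional fit vs DMSO.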

Test [10] has as its target Estrogen receptor (Homo sapiens) (UniProt P03372). In words: ATG_ERa_TRANS: Attagene TRANS-FACTORIAL HepG2 Assay for human Estrogen Receptor alpha (ERa) (AID 2282970; active = hit-call score of the fitted dose curve at least 0.9, where 1 is the maximum). The settings on record: HepG2 Attagene TRANS ERa GAL4 reporter, mRNA. The method, boiled down: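 One of 30 multiplexed endpoints from a HepG2 TRANS system, this one reports ERa-Gal4-driven reporter mRNA. Transcripts were quantified 24 hours post-dosing by fluorescent RT-PCR and capillary electrophoresis, with activity scored as induction over DMSO.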

The target in test [11] is X-box-binding protein 1 (Homo sapiens) (UniProt P17861). The experiment in a line: ATG_Xbp1_CIS: Attagene CIS-FACTORIAL HepG2 Assay for human X-box Binding Protein 1 (XBP1) (AID 2282972). The settings on record: HepG2 XBP1 cis-element reporter, Attagene multiplex; actives raise or lower the signal. The method, boiled down:
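Read-out: fluorescent reporter mRNA fragments resolved by capillary electrophoresis after RT-PCR. Human HepG2 liver cells carried transfected cis-promoter reporter units and were exposed to chemicals for 24 hours. Gain or loss of signal fitted relative to DMSO baseline.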

Test [12] deals with Androgen receptor (Homo sapiens) (UniProt P10275). The experiment in a line: ATG_AR_TRANS: Attagene TRANS-FACTORIAL HepG2 Assay for human Androgen Receptor (AR) (AID 2282973; active = hit-call score of the fitted dose curve at least 0.9, where 1 is the maximum). Conditions: HepG2 Attagene TRANS-FACTORIAL AR reporter transcription. The method, boiled down: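 HepG2 cells transiently transfected with multiplexed GAL4-UAS reporter units and chimeric NR-Gal4 fusion; 24 h compound exposure. Reporter mRNA measured by RT-PCR, 6-FAM labelling, HpaI digestion and capillary electrophoresis; gain-of-signal fitted relative to DMSO baseline.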

Test [13] can be described thus: ATG_GAL4_TRANS: Attagene TRANS-FACTORIAL HepG2 Assay for GAL4 (Internal Marker) (AID 2282976; active = hit-call score of the fitted dose curve at least 0.9, where 1 is the maximum). The settings on record: HepG2 Attagene TRANS GAL4 internal marker reporter. The method, boiled down: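 HepG2 cells transiently transfected with multiplexed GAL4-UAS reporter constructs were dosed for 24 h. Reporter mRNA was measured by RT-PCR, 6-FAM primer extension, HpaI digestion and capillary electrophoresis, and gain of signal was fitted relative to DMSO.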

Test [14] deals with Glucocorticoid receptor (Homo sapiens) (UniProt P04150). The experiment in a line: ATG_GR_TRANS: Attagene TRANS-FACTORIAL HepG2 Assay for human Glucocorticoid Receptor (GR) (AID 2282978; active = hit-call score of the fitted dose curve at least 0.9, where 1 is the maximum;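 note: activators score as hits since higher reporter transcript over DMSO is fitted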). The settings on record: HepG2 Attagene TRANS GR reporter, mRNA transcription. The method, boiled down: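 After 24 h incubation with test chemical, transfected HepG2 cells were lysed for RNA; reporter cDNA was amplified, FAM-labelled, HpaI-digested and sized on a capillary analyser. Signal gain relative to DMSO was scored.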
Glucocorticoid receptor (Homo sapiens), sequence (P04150 whole entry, looked up): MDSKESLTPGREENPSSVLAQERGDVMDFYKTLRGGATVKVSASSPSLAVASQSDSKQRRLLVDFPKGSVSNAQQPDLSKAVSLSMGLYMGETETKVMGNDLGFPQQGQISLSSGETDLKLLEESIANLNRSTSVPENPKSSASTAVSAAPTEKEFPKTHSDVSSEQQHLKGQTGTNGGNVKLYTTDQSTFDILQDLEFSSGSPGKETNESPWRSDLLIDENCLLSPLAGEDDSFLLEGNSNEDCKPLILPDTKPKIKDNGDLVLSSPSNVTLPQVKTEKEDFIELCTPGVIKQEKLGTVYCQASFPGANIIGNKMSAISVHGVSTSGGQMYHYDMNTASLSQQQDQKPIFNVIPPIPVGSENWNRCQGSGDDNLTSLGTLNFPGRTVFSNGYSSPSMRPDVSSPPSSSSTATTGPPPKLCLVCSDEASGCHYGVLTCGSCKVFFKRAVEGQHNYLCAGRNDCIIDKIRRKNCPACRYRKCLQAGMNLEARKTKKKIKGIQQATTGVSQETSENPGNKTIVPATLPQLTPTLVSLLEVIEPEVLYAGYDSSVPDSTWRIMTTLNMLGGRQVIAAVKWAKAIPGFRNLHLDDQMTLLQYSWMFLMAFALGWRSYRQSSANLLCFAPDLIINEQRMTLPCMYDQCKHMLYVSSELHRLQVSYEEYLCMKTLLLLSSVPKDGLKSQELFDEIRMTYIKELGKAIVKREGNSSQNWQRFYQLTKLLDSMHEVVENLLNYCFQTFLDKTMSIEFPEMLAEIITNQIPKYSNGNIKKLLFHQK

In test [15] the target is Nuclear receptor subfamily 1 group I member 3 (Homo sapiens) (UniProt Q14994). In words: ATG_CAR_TRANS: Attagene TRANS-FACTORIAL HepG2 Assay for human Constitutive Androstane Receptor (CAR) (AID 2282969; active = hit-call score of the fitted dose curve at least 0.9, where 1 is the maximum;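 note: activators raise reporter mRNA above DMSO so AC50 marks induction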). The settings on record: HepG2 Attagene TRANS-FACTORIAL CAR reporter. The method, boiled down: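 Transiently transfected HepG2, multiplex TRANS reporters (CAR-Gal4 chimera driving GAL4-UAS reporter). 24 h dosing. Readout: reporter transcript by RT-PCR + capillary electrophoresis, fluorescence intensity; positive direction vs DMSO.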
Nuclear receptor subfamily 1 group I member 3 (Homo sapiens), sequence (Q14994 whole entry, looked up, the tested form may be a part): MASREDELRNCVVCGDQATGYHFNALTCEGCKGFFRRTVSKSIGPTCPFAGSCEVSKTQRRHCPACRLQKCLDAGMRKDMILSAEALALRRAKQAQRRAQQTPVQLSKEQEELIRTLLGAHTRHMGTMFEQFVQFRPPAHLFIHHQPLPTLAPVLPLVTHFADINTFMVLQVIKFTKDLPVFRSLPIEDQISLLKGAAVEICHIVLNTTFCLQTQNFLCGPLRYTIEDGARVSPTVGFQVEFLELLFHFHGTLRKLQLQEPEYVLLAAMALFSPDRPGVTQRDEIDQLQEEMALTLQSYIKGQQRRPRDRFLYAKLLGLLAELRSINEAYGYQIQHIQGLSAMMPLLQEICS

Test [16] concerns the target Oxysterols receptor LXR-alpha (Homo sapiens) (UniProt Q13133). In words: ATG_LXRa_TRANS: Attagene TRANS-FACTORIAL HepG2 Assay for human Liver X Receptor alpha (LXRa) (AID 2282980; active = hit-call score of the fitted dose curve at least 0.9, where 1 is the maximum). Conditions: HepG2 Attagene TRANS reporter, LXRa transactivation. The method, boiled down: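 HepG2 cells were transiently transfected with multiplexed reporter units driven by chimeric LXRa–GAL4 fusion proteins, then dosed for 24 h. Reporter mRNA was quantified by RT-PCR, fluorescent labelling and capillary electrophoresis; gain of signal fitted against DMSO baseline.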

In test [17] the target is Oxysterols receptor LXR-beta (Homo sapiens) (UniProt P55055). The experiment in a line: ATG_LXRb_TRANS: Attagene TRANS-FACTORIAL HepG2 Assay for human Liver X Receptor beta (LXRb) (AID 2282981; active = hit-call score of the fitted dose curve at least 0.9, where 1 is the maximum). The settings on record: HepG2 Attagene TRANS GAL4-LXRb reporter, mRNA. In short, it runs like this: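 Readout: fluorescent reporter mRNA fragments resolved by capillary electrophoresis after RT-PCR. System: transiently transfected human HepG2, exogenous LXRb-Gal4 chimera driving GAL4-UAS reporter, 24 h dosing. Activity fitted upward against DMSO baseline.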
Oxysterols receptor LXR-beta (Homo sapiens), sequence (P55055 whole entry, looked up, the tested form may be a part): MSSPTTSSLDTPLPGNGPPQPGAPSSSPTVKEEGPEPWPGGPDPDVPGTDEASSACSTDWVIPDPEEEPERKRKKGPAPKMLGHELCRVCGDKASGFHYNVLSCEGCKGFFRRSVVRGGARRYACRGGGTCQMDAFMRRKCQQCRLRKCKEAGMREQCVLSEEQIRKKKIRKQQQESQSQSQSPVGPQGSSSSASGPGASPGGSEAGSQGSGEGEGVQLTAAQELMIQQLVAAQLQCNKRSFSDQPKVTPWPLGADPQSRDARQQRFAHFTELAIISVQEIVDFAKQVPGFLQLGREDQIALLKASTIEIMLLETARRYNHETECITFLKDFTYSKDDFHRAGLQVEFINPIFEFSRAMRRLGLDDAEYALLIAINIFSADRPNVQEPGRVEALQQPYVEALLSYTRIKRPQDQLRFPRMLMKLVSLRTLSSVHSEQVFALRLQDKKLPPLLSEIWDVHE

Test [18] can be described thus: ATG_M_19_TRANS: Attagene TRANS-FACTORIAL HepG2 Assay for M19 Transcription Factor (Internal Marker) (AID 2282974; active = hit-call score of the fitted dose curve at least 0.9, where 1 is the maximum). The settings on record: HepG2 Attagene TRANS-FACTORIAL M19 internal marker reporter. In short, it runs like this:
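Transfected HepG2 (GAL4-UAS MRTUs), 24 h compound, TriZol RNA, DNase-treated RT, reporter PCR, FAM label, HpaI digest, CE fluorescence; gain vs DMSO.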

The target of test [19] is Steroid hormone receptor ERR1 (Homo sapiens) (UniProt P11474). In words: ATG_ERRa_TRANS: Attagene TRANS-FACTORIAL HepG2 Assay for human Estrogen-Related Receptor alpha (ERRa) (AID 2282971; active = hit-call score of the fitted dose curve at least 0.9, where 1 is the maximum). The settings on record: HepG2 Attagene TRANS reporter, ERRa transactivation. In short, it runs like this: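 HepG2 cells transiently transfected with multiplexed GAL4-UAS reporter units reading chimeric ERRa-Gal4 activity; 24 h compound exposure. Reporter mRNA measured by RT-PCR, 6-FAM labelling, HpaI digest and capillary electrophoresis; gain of signal fitted versus DMSO baseline.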
Steroid hormone receptor ERR1 (Homo sapiens), sequence (P11474 whole entry, looked up, the tested form may be a part): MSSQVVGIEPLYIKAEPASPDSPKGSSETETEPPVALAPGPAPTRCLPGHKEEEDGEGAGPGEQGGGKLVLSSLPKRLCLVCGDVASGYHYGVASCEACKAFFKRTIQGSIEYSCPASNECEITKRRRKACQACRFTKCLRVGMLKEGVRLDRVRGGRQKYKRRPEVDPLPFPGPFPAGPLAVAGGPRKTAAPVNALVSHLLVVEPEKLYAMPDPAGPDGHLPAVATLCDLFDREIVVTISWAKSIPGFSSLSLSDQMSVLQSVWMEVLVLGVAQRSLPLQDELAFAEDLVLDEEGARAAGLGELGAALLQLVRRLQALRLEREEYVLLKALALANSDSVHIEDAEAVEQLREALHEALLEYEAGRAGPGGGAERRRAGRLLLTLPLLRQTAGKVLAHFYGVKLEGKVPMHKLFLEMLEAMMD

In general, AC50 refers to the concentration giving half of the maximal activity seen.

Records with an inconclusive call do not appear. Activity calls are given as the source filed them. Rule for the calls, unless noted: active = hit-call score of the fitted dose curve at least 0.9, where 1 is the maximum; inactive = score below 0.9.

Estrogen receptor (Homo sapiens), sequence (P03372 whole entry, looked up, the tested form may be a part): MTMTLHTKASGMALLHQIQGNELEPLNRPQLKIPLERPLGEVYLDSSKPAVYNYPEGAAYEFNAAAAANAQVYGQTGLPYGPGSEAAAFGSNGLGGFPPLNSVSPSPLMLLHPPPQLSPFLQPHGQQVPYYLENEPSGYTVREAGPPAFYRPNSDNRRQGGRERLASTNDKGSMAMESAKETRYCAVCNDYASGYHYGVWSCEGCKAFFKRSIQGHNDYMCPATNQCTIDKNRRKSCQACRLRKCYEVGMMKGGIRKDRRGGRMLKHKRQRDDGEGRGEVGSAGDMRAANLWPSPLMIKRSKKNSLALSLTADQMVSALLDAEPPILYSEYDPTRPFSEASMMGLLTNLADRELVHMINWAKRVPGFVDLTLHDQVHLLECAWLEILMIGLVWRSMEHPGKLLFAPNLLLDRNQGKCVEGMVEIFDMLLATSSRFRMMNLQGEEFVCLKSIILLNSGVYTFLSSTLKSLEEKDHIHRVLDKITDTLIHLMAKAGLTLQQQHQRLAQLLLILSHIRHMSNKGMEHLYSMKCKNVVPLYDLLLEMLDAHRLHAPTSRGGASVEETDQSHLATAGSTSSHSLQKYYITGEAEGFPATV
Signal transducer and activator of transcription 3 (Homo sapiens), sequence (P40763 whole entry, looked up, the tested form may be a part): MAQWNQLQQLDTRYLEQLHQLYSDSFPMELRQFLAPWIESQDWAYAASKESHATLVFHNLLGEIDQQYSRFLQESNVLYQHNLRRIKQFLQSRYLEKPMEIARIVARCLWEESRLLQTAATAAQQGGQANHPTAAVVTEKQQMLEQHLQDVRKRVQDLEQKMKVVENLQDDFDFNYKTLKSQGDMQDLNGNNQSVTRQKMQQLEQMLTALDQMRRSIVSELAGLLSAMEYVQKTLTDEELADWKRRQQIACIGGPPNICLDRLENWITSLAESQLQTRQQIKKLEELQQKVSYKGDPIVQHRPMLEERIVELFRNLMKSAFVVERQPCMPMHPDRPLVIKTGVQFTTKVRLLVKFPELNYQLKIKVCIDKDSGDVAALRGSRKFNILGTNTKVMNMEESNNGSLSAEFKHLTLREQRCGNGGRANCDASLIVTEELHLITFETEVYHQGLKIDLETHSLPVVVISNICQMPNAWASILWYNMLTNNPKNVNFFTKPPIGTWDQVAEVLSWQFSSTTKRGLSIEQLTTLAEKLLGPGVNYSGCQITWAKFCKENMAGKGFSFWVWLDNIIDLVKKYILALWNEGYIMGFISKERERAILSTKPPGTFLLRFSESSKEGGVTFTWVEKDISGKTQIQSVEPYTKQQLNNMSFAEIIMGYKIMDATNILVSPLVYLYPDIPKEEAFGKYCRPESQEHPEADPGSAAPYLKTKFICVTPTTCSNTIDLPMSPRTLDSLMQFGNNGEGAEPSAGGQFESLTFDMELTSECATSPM
Transcription factor Sp1 (Homo sapiens), sequence (P08047 whole entry, looked up, the tested form may be a part): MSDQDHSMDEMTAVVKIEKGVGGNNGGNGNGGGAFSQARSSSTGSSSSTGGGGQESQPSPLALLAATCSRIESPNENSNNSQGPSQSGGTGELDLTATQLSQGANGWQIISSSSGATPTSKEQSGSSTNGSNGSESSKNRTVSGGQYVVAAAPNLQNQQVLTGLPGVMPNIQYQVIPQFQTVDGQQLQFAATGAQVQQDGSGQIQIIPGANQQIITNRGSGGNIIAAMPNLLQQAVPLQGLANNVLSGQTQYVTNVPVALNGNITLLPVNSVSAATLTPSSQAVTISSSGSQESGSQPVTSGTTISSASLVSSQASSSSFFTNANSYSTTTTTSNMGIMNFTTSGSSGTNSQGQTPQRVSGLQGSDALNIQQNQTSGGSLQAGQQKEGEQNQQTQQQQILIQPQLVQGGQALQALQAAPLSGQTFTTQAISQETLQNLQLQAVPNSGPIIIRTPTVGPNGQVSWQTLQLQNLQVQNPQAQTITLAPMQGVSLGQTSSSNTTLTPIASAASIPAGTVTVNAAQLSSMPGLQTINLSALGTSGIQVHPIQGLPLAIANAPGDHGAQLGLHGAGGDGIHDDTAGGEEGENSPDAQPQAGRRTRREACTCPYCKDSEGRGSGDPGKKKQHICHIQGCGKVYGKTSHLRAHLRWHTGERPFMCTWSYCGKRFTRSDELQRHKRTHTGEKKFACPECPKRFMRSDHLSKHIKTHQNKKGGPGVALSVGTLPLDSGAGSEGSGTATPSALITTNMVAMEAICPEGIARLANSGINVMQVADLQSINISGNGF
Oxysterols receptor LXR-alpha (Homo sapiens), sequence (Q13133 whole entry, looked up, the tested form may be a part): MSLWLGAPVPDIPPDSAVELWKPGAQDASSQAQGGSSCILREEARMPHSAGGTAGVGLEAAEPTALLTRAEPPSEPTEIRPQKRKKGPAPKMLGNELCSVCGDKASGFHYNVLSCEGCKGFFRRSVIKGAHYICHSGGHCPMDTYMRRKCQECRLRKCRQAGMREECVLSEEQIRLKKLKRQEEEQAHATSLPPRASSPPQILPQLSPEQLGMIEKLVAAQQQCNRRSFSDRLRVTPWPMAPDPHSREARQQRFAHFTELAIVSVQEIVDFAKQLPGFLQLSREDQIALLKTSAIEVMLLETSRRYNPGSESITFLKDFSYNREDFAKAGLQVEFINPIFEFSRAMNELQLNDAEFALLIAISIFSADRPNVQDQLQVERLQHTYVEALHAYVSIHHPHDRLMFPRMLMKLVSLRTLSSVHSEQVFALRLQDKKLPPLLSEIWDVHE
X-box-binding protein 1 (Homo sapiens), sequence (P17861 whole entry, looked up, the tested form may be a part): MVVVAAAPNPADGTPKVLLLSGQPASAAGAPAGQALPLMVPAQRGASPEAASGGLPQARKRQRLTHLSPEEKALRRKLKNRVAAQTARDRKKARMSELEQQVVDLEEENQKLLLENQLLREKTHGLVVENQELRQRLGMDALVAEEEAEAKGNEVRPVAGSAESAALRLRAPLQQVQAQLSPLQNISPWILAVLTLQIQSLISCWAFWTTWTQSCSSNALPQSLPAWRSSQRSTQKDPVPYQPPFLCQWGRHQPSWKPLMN

Consider `CCC1(c2ccc(N)cc2)CCC(=O)NC1=O` (stereo not drawn), for which the outcome in [1], in test [2], in test [3], in [4], in test [5] and in [6] was inactive. Also, the result in test [7], in test [8], in test [9], in test [10], in test [11] and in test [12] was inactive. Further, the compound was classed as inactive in test [13] and in [14].
Turning to `Cc1ccc(N)cc1Cl`, the outcome in test [1], in test [2], in test [3], in [4], in test [5] and in test [6] was inactive. Further, the compound was classed as inactive in [7], in test [8], in [9], in test [15], in [10] and in [11]. Moreover, the result in [16] and in test [17] was inactive.
On to `COc1ccc(C=O)cc1`, for which the compound was called inactive in test [1], in test [2], in test [3], in test [4], in test [5] and in [6]. The compound was called inactive in test [7], in test [8], in test [9], in test [15], in test [11] and in test [18]. Besides, in [16], the call was inactive.
With `CCN1CCC2(CC1)COc1cc3c(cc12)N(C(=O)c1ccc(-c2ccc(-c4nnc(C)o4)cc2C)cc1)CC3`, the compound was called inactive in test [1], in test [2], in test [3], in [4], in [5] and in [7]. In addition, the compound was called inactive in test [8], in test [9], in test [15], in test [10], in test [19] and in test [11]. Also, the compound was called inactive in [18], in test [13] and in [16]. Besides, the concentration at half-maximal activity (AC50) in test [6] was 6.25 µM (active); in [17], 1.01 µM (active).
